Test results reported in PubChem BioAssay (NCATS).
Values without a mark were called inactive. Records with an inconclusive call do not appear. The source made the active and inactive calls. Unless noted, the call rests on the fitted dose curve; in most records, active means well fitted curve in either direction with a large enough effect (not every such curve was filed as active); inconclusive means small, poorly fitted or top-dose-only effect, or another doubt; inactive means flat fitted curve, though single readings scatter.

Columns and labels:
[1] = target: Lysosomal acid glucosylceramidase (Homo sapiens) (UniProt P04062); test: Glucocerebrosidase-p2 (AID 348; in the data active means potency below about 10 µM; further: potency means the concentration at half of the fitted maximal effect); conditions: purified GBA, blue fluorogenic substrate, 40 min
Outline: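 Compounds titrated from 0.6 nM upwards against 0.2 nM enzyme in pH 5.9 citric acid/KH2PO4, taurocholate, tween-20; blue fluorogenic substrate 80 uM, 40 min room temperature, stopped and read Ex 365/Em 440 for AC50.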

[2] = AP1 Signaling Pathway (AID 357); conditions: ME-180 AP-1-bla reporter, EGF-induced, beta-lactamase ratio, 5 h; at 7.69 µM (top of the series) unless noted; further: on the % scale 0 is the no-effect control and ±100 the full control effect
Outline: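 ME-180 cells with beta-lactamase reporter under AP-1 response element, stimulated with EC50 EGF; compounds tested in titration series, 5 h at 37 °C. CCF4 substrate added 2.5 h at room temperature; 460/530 nm emission ratio gave %activity and AC50.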

[3] = target: Cytochrome P450 1A2 (Homo sapiens) (UniProt P05177); test: p450-cyp1a2 (AID 410; calls by dose curve; further: potency means the concentration at half of the fitted maximal effect;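 on activity change, negative = inhibition: -100% = full effect of reference inhibitor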)
Outline: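 Human CYP1A2 (20nM) demethylated Luciferin-ME at its Km (100uM) in 100mM KPO4. After 10 min compound preincubation, NADPH regeneration ran the reaction 60 min at room temperature. Luciferin was read by luminescence, normalized to 57 uM furafylline.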

[4] = NFAT Signaling Pathway (AID 444); conditions: Jurkat NFAT-bla M1, carbachol, beta-lactamase ratio, 5 h; at 7.69 µM (top of the series) unless noted;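 further: carbachol stimulus at about its EC50 of 1 µM final; on the % scale 0 is the no-effect control and ±100 the full control effect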
Outline: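 Read-out: CCF4 FRET ratio (460 nm/530 nm) after 1 h RT dye loading, used for %activity and AC50 from titration series. Cells: Jurkat NFAT-β-lactamase/M1 line, treated with compound plus 1 uM carbachol for 5 h, 37 °C.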

[5] = Stat Signaling Pathway (AID 446); conditions: ME-180 (cervical carcinoma) SIE beta-lactamase reporter, IL-6 stimulated, 5 h; at 7.69 µM (top of the series) unless noted;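 further: ME-180 cervical cancer cells given 40 pM IL-6 alongside compound; SIE-controlled beta-lactamase reporter measured as 460/530 nm FRET emission ratio; on the % scale 0 is the no-effect control and ±100 the full control effect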
Outline: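 IL-6/STAT signaling read in ME-180 cells via an SIE beta-lactamase reporter. Stimulus was 40 pM IL-6 (its AC50) for 5 hrs, so both activation and inhibition register.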

[6] = target: Glucocorticoid receptor (Homo sapiens) (UniProt P04150); test: GR-GFP Redistribution (AID 450;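 active means compounds whose dose series gives a full or clear partial fitted curve of increased nuclear translocation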; further: potency means the concentration at half of the fitted maximal effect); conditions: U2OS GR-GFP nuclear translocation, laser cytometry, 2 h
[7] = target: Glucocorticoid receptor (Homo sapiens) (UniProt P04150); test: GR-EFC Redistribution (AID 451; calls by dose curve; further: potency means the concentration at half of the fitted maximal effect); conditions: CHO-K1 GR-EFC translocation, beta-gal luminescence, 2 h
Outline: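 Translocation of GR-ED fusion to nuclear EA restores b-gal, read by luminescence after 1 h room-temperature detection. Engineered CHO-K1 biosensor cells, 1,000/well, exposed 2 h at 37 C to titrations up to 46 uM final.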

[8] = target: Mitogen-activated protein kinase 10 (Mus musculus) (UniProt Q61831); test: JNK3 AlphaScreen Assay (AID 530);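 further: kinase came from lysate of stimulated human HepG2 cells; signal reports phosphorylation of biotinylated GST-cJun 1-79 at Ser73 with 10 µM ATP; on the % scale 0 is the no-effect control and ±100 the full control effect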
Outline: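 Room-temperature AlphaScreen kinase assay; pre-activated HepG2 lysate as JNK3 source, biotin-GST-cJun(1-79) substrate, 10 uM ATP, compound 15 min preincubation.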

[9] = target: 3',5'-cyclic-AMP phosphodiesterase 4B (Homo sapiens) (UniProt Q07343); test: qHTS Assay for Inhibitors of PDE-IV (AID 607; active means well fitted activation curve with a large enough effect in the main read-out, with a control signal flat, not every such curve was filed as active; further: % of control where 0% means no effect)
Outline: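 Live HEK293 cells with a modified cyclic nucleotide-gated (CNG) channel report intracellular cAMP via membrane-potential dye fluorescence (ex 535/em 590 nm). Endogenous PDE-IV was targeted. Compounds were tested at up to 22.9 uM final; RO 20-1724 100 uM served as control.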

Lysosomal acid glucosylceramidase (Homo sapiens), sequence (P04062 whole entry, looked up): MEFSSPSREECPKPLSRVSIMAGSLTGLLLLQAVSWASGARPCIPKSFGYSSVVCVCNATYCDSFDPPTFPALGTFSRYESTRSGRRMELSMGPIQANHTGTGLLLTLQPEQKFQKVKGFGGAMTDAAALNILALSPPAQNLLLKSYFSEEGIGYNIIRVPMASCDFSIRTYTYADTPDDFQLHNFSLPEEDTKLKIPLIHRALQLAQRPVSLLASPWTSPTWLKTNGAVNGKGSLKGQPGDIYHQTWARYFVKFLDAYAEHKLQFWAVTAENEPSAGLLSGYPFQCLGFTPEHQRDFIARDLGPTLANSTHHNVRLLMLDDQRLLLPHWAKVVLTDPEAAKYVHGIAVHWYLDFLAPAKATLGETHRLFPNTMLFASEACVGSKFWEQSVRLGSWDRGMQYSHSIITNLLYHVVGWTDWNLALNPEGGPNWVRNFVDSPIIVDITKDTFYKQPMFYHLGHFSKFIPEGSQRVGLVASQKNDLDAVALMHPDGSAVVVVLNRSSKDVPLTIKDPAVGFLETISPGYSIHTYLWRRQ
Cytochrome P450 1A2 (Homo sapiens), sequence (P05177 whole entry, looked up): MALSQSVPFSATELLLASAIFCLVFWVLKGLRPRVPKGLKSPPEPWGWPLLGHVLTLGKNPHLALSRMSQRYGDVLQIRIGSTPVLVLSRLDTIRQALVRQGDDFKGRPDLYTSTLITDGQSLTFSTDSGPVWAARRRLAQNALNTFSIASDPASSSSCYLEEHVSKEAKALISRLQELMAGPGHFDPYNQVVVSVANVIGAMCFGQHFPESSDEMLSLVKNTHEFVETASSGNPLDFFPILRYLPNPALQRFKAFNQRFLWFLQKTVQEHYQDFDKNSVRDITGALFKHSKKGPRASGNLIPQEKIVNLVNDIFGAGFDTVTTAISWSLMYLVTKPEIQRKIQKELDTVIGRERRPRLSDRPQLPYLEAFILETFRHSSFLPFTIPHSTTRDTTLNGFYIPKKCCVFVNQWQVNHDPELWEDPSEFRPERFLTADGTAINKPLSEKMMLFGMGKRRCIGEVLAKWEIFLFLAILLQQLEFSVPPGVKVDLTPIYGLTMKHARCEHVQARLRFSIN
Glucocorticoid receptor (Homo sapiens), sequence (P04150 whole entry, looked up, the tested form may be a part): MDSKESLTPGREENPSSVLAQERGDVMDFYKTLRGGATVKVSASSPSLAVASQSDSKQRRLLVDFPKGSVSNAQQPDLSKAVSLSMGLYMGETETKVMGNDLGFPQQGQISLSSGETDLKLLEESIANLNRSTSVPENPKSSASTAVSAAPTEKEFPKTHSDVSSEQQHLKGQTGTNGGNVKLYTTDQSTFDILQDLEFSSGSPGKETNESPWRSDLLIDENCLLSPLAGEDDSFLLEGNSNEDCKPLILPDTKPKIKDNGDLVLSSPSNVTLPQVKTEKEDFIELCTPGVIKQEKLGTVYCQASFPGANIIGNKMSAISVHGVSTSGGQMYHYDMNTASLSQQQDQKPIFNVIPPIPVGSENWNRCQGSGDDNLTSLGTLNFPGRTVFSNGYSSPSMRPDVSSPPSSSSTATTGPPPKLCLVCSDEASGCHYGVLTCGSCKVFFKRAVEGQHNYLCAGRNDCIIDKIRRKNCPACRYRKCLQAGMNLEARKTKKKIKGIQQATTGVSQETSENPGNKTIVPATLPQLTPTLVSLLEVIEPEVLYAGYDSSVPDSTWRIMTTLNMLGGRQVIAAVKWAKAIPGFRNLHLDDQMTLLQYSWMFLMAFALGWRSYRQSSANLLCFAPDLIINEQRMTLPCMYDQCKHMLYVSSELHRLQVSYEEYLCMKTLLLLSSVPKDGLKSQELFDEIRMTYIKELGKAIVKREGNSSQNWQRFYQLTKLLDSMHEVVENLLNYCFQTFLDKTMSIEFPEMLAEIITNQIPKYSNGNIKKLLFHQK
3',5'-cyclic-AMP phosphodiesterase 4B (Homo sapiens), sequence (Q07343 whole entry, looked up): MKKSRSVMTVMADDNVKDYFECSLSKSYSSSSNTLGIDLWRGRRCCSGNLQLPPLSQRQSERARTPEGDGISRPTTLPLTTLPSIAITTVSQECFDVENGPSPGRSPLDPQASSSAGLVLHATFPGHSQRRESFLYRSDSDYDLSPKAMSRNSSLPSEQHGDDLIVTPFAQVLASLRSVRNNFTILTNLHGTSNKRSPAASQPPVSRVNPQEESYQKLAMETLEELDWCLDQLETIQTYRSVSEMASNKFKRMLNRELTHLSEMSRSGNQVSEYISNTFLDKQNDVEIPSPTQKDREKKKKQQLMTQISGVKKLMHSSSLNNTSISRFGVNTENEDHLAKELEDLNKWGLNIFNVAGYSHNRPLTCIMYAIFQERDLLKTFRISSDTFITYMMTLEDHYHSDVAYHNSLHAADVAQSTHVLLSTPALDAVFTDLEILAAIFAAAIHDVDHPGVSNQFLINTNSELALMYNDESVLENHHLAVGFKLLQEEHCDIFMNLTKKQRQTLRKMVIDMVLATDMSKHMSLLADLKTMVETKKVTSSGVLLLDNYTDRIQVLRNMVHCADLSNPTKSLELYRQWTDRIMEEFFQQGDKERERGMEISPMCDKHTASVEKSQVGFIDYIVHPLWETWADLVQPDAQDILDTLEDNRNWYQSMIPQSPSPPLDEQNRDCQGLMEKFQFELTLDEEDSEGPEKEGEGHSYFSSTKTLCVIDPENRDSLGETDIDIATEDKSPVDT

| SMILES | Potency [1] [µM] | activity change, negative = inhibition [2] [%] | activity change, negative = inhibition [3] | activity change, negative = inhibition [4] [%] | activity, negative = inhibition [5] [%] | Potency [6] [µM] | Potency [7] [µM] | Potency [8] | Potency [9] | Potency [3] |
| --- | --- | --- | --- | --- | --- | --- | --- | --- | --- | --- |
| C/C(=N/NC1=NCCN1)c1cn(C2=NCCN2)nc1C | > 11.4 | 6.21 | -13.9% [at 2.29 µM] | -15.6 | 1.37 | > 46 | > 9.22 | inactive | inactive |  |
| O=S(=O)(O)c1ccc(O)c2ncccc12.O=S(=O)(O)c1ccc(O)c2ncccc12.[Zn] | > 11.4 | 6.49 |  | -15.3 | 7.8 | > 46 | > 9.22 | inactive | inactive | 0.631 µM (active) |
| CC(C)(CC(=O)Nc1ccccc1)C(=O)O | > 11.4 | -3.37 |  | -4.05 | 2.37 | > 46 | > 9.22 | inactive | inactive | inactive |
| c1ccc(CCc2cccnc2)nc1 | > 11.4 | 12.9 |  | 14.1 | 0.19 | > 46 | > 9.22 | inactive | inactive | 0.398 µM (active) |
| Cc1ncc(CSC(=N)N)n1Cc1ccccc1 | > 11.4 | 6.64 |  | -15.5 | 4.51 | > 46 | > 9.22 | inactive | inactive | inactive |
| Cc1nc2ccccc2nc1-c1ccc(N=[N+]([O-])c2ccc(-c3nc4ccccc4nc3C)cc2)cc1 | > 11.4 | 6.31 |  | -3.33 | -5.62 | > 46 | > 9.22 | inactive | inactive | 6.31 µM (active) |
| CC1(C)OC[C@@H]2O[C@H](n3cnc4c(N)nc(Cl)nc43)[C@@H](OS(C)(=O)=O)[C@@H]2O1 | > 11.4 | -1.96 | -14.5% [at 2.29 µM] | -7 | -0.333 | > 46 | > 9.22 | inactive | inactive |  |
| O=C(O)CCSC1=NCCN1 | > 11.4 | 1.39 |  | 4.68 | 6.09 | > 46 | > 9.22 | inactive | inactive | inactive |
